Screening results as filed in PubChem BioAssay.
SRC3 inh = SRC3 coactivator transcriptional activity inhibitors, primary screen, cell-based, luminescence | AID 588352, 2011 | Nuclear receptor coactivator 3 (Homo sapiens), Q9Y6Q9 | 360,000 compounds, 0.17% hits | HEK293 GAL4-SRC3 luciferase reporter | inhibition, % at 3.6 µM;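 active means inhibition above a per-campaign cutoff, the mean of all compounds plus 3 SD, cut at about 60% in these data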;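 further: 0% = DMSO-treated cells and 100% = gossypol-treated cells at 36 µM; higher means less SRC3-driven luciferase light from the GAL4 reporter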
NCOA2 inhibitor = inhibition of GAL4-SRC2 driven luciferase reporter, primary screen, SRC2 inhibitor project, cell-based, luminescence; AID 651957, 2012; inhibition, % at 9 µM; HEK293 GAL4-SRC2 luciferase reporter; 370,000 compounds, 0.17% hits; Nuclear receptor coactivator 2 (Homo sapiens), Q15596;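 active means inhibition above the mean inhibition of all tested compounds plus 3 SD, set per campaign, cut at about 52% in these data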;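 further: 0% = DMSO treated cells and 100% = cells given Gossypol at 36 µM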
Target sequence (Q15596 whole entry, looked up, the tested form may be a part): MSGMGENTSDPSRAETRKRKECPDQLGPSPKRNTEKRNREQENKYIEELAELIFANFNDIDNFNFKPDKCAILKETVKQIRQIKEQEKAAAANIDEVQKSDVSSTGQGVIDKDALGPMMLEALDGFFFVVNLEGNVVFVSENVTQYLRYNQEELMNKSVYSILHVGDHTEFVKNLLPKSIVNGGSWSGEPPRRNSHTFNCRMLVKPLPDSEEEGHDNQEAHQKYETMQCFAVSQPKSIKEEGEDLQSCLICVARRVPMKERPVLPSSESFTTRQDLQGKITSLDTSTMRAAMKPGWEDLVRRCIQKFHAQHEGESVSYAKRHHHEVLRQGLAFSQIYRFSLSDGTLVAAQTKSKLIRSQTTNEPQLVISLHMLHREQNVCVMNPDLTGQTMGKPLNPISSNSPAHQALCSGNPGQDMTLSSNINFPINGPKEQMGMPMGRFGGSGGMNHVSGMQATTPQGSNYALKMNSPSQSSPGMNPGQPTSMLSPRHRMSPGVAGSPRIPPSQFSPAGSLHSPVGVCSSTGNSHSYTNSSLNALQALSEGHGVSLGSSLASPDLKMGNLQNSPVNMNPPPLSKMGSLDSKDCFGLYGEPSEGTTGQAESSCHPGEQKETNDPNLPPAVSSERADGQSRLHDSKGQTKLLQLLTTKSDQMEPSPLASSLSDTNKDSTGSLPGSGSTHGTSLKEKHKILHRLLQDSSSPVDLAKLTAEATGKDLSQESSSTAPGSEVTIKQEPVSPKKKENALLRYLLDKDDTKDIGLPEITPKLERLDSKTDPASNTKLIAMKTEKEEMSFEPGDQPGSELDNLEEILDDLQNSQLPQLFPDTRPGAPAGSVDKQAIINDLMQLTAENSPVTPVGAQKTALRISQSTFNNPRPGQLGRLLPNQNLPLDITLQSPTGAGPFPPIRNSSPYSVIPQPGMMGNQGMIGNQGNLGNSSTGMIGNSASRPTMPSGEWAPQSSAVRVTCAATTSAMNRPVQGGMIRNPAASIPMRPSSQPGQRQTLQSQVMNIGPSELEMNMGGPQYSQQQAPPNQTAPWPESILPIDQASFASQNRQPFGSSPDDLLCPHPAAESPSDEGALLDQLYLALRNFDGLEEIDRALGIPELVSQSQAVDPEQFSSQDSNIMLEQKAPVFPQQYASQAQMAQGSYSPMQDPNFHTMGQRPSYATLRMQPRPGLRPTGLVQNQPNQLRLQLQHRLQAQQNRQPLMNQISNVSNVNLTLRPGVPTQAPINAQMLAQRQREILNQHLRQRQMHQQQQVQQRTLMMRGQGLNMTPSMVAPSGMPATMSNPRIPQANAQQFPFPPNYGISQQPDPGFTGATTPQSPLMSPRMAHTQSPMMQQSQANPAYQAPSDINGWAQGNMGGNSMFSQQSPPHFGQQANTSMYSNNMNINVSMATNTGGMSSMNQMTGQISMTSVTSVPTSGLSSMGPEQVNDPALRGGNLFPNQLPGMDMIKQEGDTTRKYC
Shn3 inh set2 = reduction of Shn3 3'UTR firefly luciferase signal, primary screen, Schnurri-3 inhibitor project, cell-based, Clone20 osteoblasts, set 2 | Clone20 osteoblast Shn3 3'UTR firefly luciferase, 24 h | inhibition, % at 12.5 µM | 360,000 compounds, 0.52% hits | AID 588674, 2011;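 active means mean inhibition of at least 75% with every replicate also reaching 75%; inconclusive means mean inhibition at least 75% but some replicate below; inactive means mean inhibition below 75%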;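 further: 0% = median of neutral control wells and 100% = pilot-screen positive control compound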
SRC1 inh = SRC1 coactivator transcriptional activity inhibitors, primary screen, cell-based, luminescence; Nuclear receptor coactivator 1 (Homo sapiens), Q15788; HEK293 GAL4-SRC1 luciferase reporter; 360,000 compounds, 0.12% hits; inhibition, % at 3.6 µM;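 active means inhibition above the campaign mean plus 3 SD, with each screening campaign given its own cutoff, cut at about 60% in these data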;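 further: 0% = DMSO treated cells and 100% = gossypol at 36 µM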
NR5A2 inv ag = LRH-1 (NR5A2) inverse agonists, primary screen, cell-based, luminescence, HEK293T, StAR-luciferase reporter. inhibition, % at 3.6 µM. 360,000 compounds, 0.13% hits. LRH-1 transfected, 24 h. Nuclear receptor subfamily 5 group A member 2 (Homo sapiens), O00482;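 active means inhibition above the mean inhibition of all tested compounds plus 3 SD, cut at about 73% in these data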;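 further: 0% = DMSO wells and 100% = reporter-only cells lacking LRH-1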
LMP1 NFkB inh = EBV LMP1-driven NF-kappaB luciferase reporter inhibitors, primary screen, cell-based, luminescence, single point. LMP1-induced NF-kappaB luciferase reporter cells. inhibition, % at 12.5 µM. 350,000 compounds, 0.69% hits; in the data active means inhibition above about 41%; inconclusive means no clear call, values can overlap the other calls;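 further: 0% = neutral control wells and 100% = reference inhibitor control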
* = called active by the depositor; i = inactive; u = inconclusive; x = not tested or not shown; ! = not active in a repeat. The list is not random: actives were taken first. Their share in the collection is about 1.2%.

SMILES | SRC3 inh | NCOA2 inhibitor | Shn3 inh set2 | SRC1 inh | NR5A2 inv ag | LMP1 NFkB inh
C[C@@H]1COc2cc(Br)ccc2S(=O)(=O)N1Cc1cn(CCC2OCCO2)nn1 | x | -15 | x | x | x | x
Cc1ccc(S(=O)(=O)N2CCN(C(=O)C3CCN(c4ncnc5sc(C)c(C)c45)CC3)CC2)c(C)c1 | -1 | -12 | 92* | -11 | 17 | 18
CC(=O)n1cc(N(C(=O)CCl)c2ccc([N+](=O)[O-])cc2)c2ccccc21 | 21 | 56* | x | -6 | 34 | -3
COC(=O)[C@@]1(C(C)C)N=C(c2cc(OC)c(OC)c(OC)c2)[C@]2(O1)C(=O)N(Cc1cn(Cc3ccccc3)nn1)c1ccc(F)cc12 | x | -1 | x | x | x | x
Cc1nnc(SCC(=O)Nc2cc(-c3cc(C)c(C)cc3C)nn2-c2ccccc2)s1 | 2 | 9 | 27 | -5 | 12 | 50*
COc1cc(/C=C/C(=O)c2ccc3c(c2)OCCO3)cc(Br)c1OCC(=O)N(C)C | 50 | 55* | 92* | 11 | 28 | 28
C[n+]1c(-c2ccccc2)cc2c(=Cc3ccccc3)c3ccccc3n21 | 62* | 2 | 85 | 27 | 58 | 30
COc1ccc(OC)c(NC(=O)COc2coc(CN3CCc4ccccc43)cc2=O)c1 | -11 | 18 | 30 | 5 | -3 | 50*
O=C(N/N=C\c1c(O)ccc2ccccc12)c1ccc(S(=O)(=O)N2CCCCC2)cc1 | -1 | -17 | 89* | 20 | 2 | 68*
CCC(=O)NC(c1cccs1)c1ccc2cccnc2c1O (stereo unspecified) | 36 | 31 | 79 | 10 | 18 | 74*
Oc1ccc(C=NNc2ccccn2)c(O)c1 | 35 | 23 | 86* | 28 | 14 | u
Cc1ccc(-c2cc(N)n3nc(-c4ccc(C)cc4)cc3n2)cc1 | 7 | -26 | -1 | -6 | 0 | 52*
CC(=O)CSc1nnc(-c2ccco2)n1-c1ccccc1 | -5 | -1 | -21 | -3 | -12 | 3
COc1ccc(-c2nnc3n2N=C(c2cccc([N+](=O)[O-])c2)CS3)cc1 | x | 13 | x | x | x | x
O=C(Nc1ccccc1Cl)c1ccc(C(=O)Nc2ccccc2Cl)cc1 | 4 | 10 | -16 | -6 | 8 | 85*
CCOC(=O)CC[C@H]1CC[C@]2(CCCN(C(=O)C3CCCC3)C2)O1 | x | 17 | x | x | x | x
CC(C)(C)OC(=O)N1CCC[C@@H]1C(=O)N1CCC[C@@H]1C(=O)NCc1ccccc1 | x | -4 | x | x | x | x
O=C(CCS(=O)(=O)c1ccccc1)Nc1cc(Cl)ccc1F | x | 0 | x | x | x | x
Nc1ccc2cc3[nH]c4cc(N)ccc4c3nc2c1 | -1 | i | 90* | 18 | -23 | 62*
NS(=O)(=O)c1ccc(CCNCc2cc(Cl)ccc2OCc2ccccc2)cc1 | 12 | 2 | 84 | 13 | 2 | 5
CCC1C(=O)C(C)(C)C(=O)OC1c1ccc([N+](=O)[O-])cc1 (stereo unspecified) | -23 | -1 | 1 | -10 | -2 | 1
Cc1ccc(-c2cn(-c3ccc(OC(F)F)cc3)c3[n+]2CCCCC3)cc1 | 34 | 8 | 88* | 20 | 6 | 10
N#Cc1sc2nccc(Nc3ccccc3)c2c1N | 64* | 42 | 37 | 72* | 42 | x
NC1=NC(=O)NC1(c1ccccc1)c1ccccc1 | 7 | -9 | -19 | -1 | -13 | 48*
CCOC(=O)CC[C@@H]1CC[C@]2(CCCN(Cc3ccc(Cl)cc3)C2)O1 | x | -6 | x | x | x | x
SMILES | SRC3 inh | NCOA2 inhibitor | Shn3 inh set2 | SRC1 inh | NR5A2 inv ag | LMP1 NFkB inh
CN(Cc1c(F)cccc1Cl)C(=O)c1cccc(S(=O)(=O)N2CCN(Cc3ccccc3)CC2)c1 | 0 | -5 | 15 | -7 | -6 | 2
COc1ccccc1NC(=O)c1ccccc1NC(=O)c1ccccn1 | -5 | -1 | -11 | -2 | -3 | 11
Cc1ccc(S(=O)(=O)Nc2ccc(NC(=O)Nc3cccc(C(F)(F)F)c3)cc2)cc1 | 19 | 12 | 75 | 2 | 12 | -6
COc1ccccc1N(O)C1CC(=O)N(c2ccc(F)cc2)C1=O (stereo unspecified) | -20 | -3 | 95* | -6 | -3 | -2
O=C1N/C(=C/c2ccc(N3CCOCC3)o2)C(=O)N1c1ccccc1 | 5 | -4 | 92* | -12 | 10 | 2
CCOC(=O)c1ccc(NC(=O)Cn2ncc(Cl)c(Cl)c2=O)cc1 | -48 | -28 | 98* | -98 | 21 | -28
COc1ccccc1OC(C)C(=O)Nc1nc(-c2ccc(S(=O)(=O)N3CCOCC3)cc2)cs1 (stereo unspecified) | 20 | -5 | 34 | 18 | 0 | 8
CCCCOCCCNC(=O)C[C@H]1C[C@@]2(C(=O)OC)C(=C[C@H](C(C)(C)C)O[C@@H]2C)N(Cc2ccc(Cl)cc2Cl)C1=O | x | 16 | x | x | x | x
Cc1ccc(S(=O)(=O)NCCC2=CCCCC2)cc1C(N)=O | 14 | 20 | 73 | 18 | 27 | 11
Nc1ccc(C(=O)N/N=C\c2cc(N=Nc3cccc4ccccc34)ccc2O)cc1 | 61 | 24 | 89* | 46 | 17 | 60*
COc1ccc(/C=C/c2ccc3ccccc3[n+]2C)cc1OC | -68 | x | 92* | -89 | -54 | -30
NC1=NC[C@@H](CC2CCCCC2)N1CCc1cc(C(F)(F)F)cc(C(F)(F)F)c1 | 13 | x | 97* | 21 | 5 | 6
CC(=O)NC1C(OCc2cccc(Br)c2)OC(COC(C)=O)C(OC(C)=O)C1OC(C)=O (stereo unspecified) | 11 | 14 | -12 | -23 | -2 | 9
O=S(=O)(Nc1cccc2ncccc12)c1cccs1 | -70 | x | 94* | -64 | -4 | 24
Nc1ncnc2c1ncn2[C@@H]1O[C@H](C(=O)N[C@@H](CCc2ccccc2)C(=O)N2CCN(CC(=O)N3CCCC3)CC2)[C@@H](O)[C@H]1O | x | 1 | x | x | x | x
CC(CNC(=O)c1cc(COc2ccc3ncccc3c2)on1)c1ccccc1 (stereo unspecified) | 23 | 28 | 88* | 26 | 31 | 14
Cc1ccc(NC(=O)CSc2nnc(NC(=O)C(C)C)s2)c(C)c1 | -1 | 8 | 9 | 2 | 34 | 63*
Cc1ccc[n+](CC(=O)c2ccc(-c3ccccc3)cc2)c1 | 1 | 19 | 10 | -7 | 3 | -2
O=C(/C=C/Nc1ccc(F)cc1Br)c1ccccc1 | 3 | 16 | -7 | -13 | -41 | 48*
S=C(c1ccc(-c2ccccc2)cc1)N1CCOCC1 | 35 | 52* | 26 | 35 | 6 | 3
O=C(NC1CCCCC1)C(c1cccnc1)N(C(=O)CCl)c1ccc(F)cc1 (stereo unspecified) | 69* | 50 | 10 | 54 | 38 | 76*
OCC1OC(n2ccc3c(NO)ncnc32)C(O)C1O (stereo unspecified) | 85* | 41 | 99* | 69* | 98* | 80*
